Laboratory results taken from PubChem BioAssay AID372 (MTDP, 2006).
Among all 100,000 compounds or so, about 770 (0.77%) were called active. The full list was thinned out, with actives kept by preference. Unmarked numbers belong to inactive results. Rule as the data show it: active = inhibition above about 50%; inactive = the rest.

molecular target: Gag-Pol polyprotein (Human immunodeficiency virus type 1 group M subtype B (isolate HXB2)) (UniProt P04585); assay: RNase H inhibition, HIV 1 Gag Pol polyprotein, FRET biochemical assay, screening (AID 372); conditions: HIV-1 RT RNase H, FRET RNA/DNA substrate fluorescence; at 10 µM; hits give high values

Compound | inhibition
Cc1ccccc1-c1nc2cc(NC(=O)c3ccc(C)c([N+](=O)[O-])c3)ccc2o1 | 41%
COc1cc(NC(=S)NC(=O)c2ccc(Cl)cc2)ccc1NC(=O)c1ccco1 | 42%
COc1cc(NC(=O)c2ccc(Cl)cc2Cl)ccc1NC(=O)c1cc2ccccc2o1 | 21%
N#Cc1cnn(-c2ccc3ccccc3c2)c1N | 5%
Cc1c(NC(=O)c2cc([N+](=O)[O-])ccc2Cl)cccc1-c1nc2ccccc2s1 | 6%
Cc1ccc(/C=C2/SC(=S)N(CCCC(=O)Nc3cc(Cl)ccc3O)C2=O)cc1 | 16%
Cc1ccc2nc(-c3ccc(NC(=S)NC(=O)c4ccc([N+](=O)[O-])cc4)cc3)oc2c1 | 50% (active)
COc1ccc(N2C(=O)/C(=C/c3ccc(-c4ccc([N+](=O)[O-])c(C)c4)o3)SC2=S)cc1 | 64% (active)
O=C1C=CC(=NS(=O)(=O)c2cccc([N+](=O)[O-])c2)C=C1 | 45%
CC1=C(C(=O)Nc2ccc(C)cc2)C(c2ccc(Br)cc2)NC(=S)N1 (stereo not given) | 10%
O=C(CSCc1ccccc1Cl)Nc1cccc(Br)c1 | 17%
O=C1NC(=O)/C(=C\c2ccc(-c3ccc(C(=O)O)cc3)o2)S1 | 6%
CCOc1cc(/C=N/NC(=O)C(=O)NCc2ccc(Cl)cc2)ccc1O | 1%
COC(=O)c1ccc(-c2ccc(/C=C3/SC(=S)N(c4ccccc4)C3=O)o2)cc1 | 4%
Cc1ccc(C(=O)NC(=S)Nc2c(C)cccc2C)cc1 | 53% (active)
O=C(Nc1ccc(-c2noc(-c3ccccc3F)n2)cc1)c1cccs1 | 10%
CCC(=O)c1cc(Cl)ccc1NC(=O)c1ccc(Br)cc1 | 10%
Cc1ccc(C)c(NC(=S)NC(=O)c2ccc(C)c([N+](=O)[O-])c2)c1 | 33%
Oc1ccc(C=Nc2ccc(N=Cc3ccc(O)cc3)cc2)cc1 | 15%
CCOc1ccc(C2=NNC(=O)CC2)cc1 | 10%
O=C(Nc1ccc(S(=O)(=O)N2CCCCCC2)cc1)c1cccc([N+](=O)[O-])c1 | 9%
O=CNC(NC(=S)Nc1cc(Cl)ccc1Cl)C(Cl)(Cl)Cl (stereo not given) | 17%
CCOC(=O)c1ccc(-c2ccc(/C=N/O)o2)cc1 | 0%
COc1ccc(N2C(=O)/C(=C/c3ccc(O)c(OC)c3)SC2=S)cc1 | 26%
O=C(Nc1ccc2oc(-c3cccc(F)c3)nc2c1)c1cccc(F)c1 | 14%
COc1ccc(C(N)=O)cc1NC(=O)c1cccs1 | 0%
CCCCNc1ccc2c3c(cc(=O)n2C)-c2ccccc2C(=O)c13 | 8%
C=CCOc1ccc(/C=C2\SC(N3CCN(c4ccccc4)CC3)=NC2=O)cc1 | 13%

Compound | inhibition
CCOc1cc(C(=S)N2CCCCC2)ccc1O | 8%
Cc1sc2nc(SCC(=O)c3ccc(O)c(O)c3)[nH]c(=O)c2c1C | 75% (active)
CCc1nnc(NC(=O)CCCOc2ccc(Cl)cc2Cl)s1 | 1%
CCC(c1ccccc1)c1nnc(NC(=O)Nc2ccc(Cl)cc2Cl)s1 (stereo not given) | 12%
Cc1cc(OCC(=O)O)c2c(C)c(Cc3ccccc3)c(=O)oc2c1 | 4%
CCOC(=O)c1c(N)sc2c1CCc1ccccc1-2 | 51% (active)
O=C(Nc1ccccc1)c1ccc2c(c1)C(=O)N(c1cccc(N3C(=O)c4ccc(C(=O)Nc5ccccc5)cc4C3=O)n1)C2=O | 8%
CC(=O)c1cccc(-c2ccc(/C=C3\C(=O)NC(=O)C(C#N)=C3C)o2)c1 | 43%
O=C(Nc1c(Cl)cccc1Cl)c1ccccc1 | 7%
COc1ccc2oc(=O)c(-c3csc(/N=C/c4ccccc4O)n3)cc2c1 | 67% (active)
COc1ccc(OC)c(C=Nc2ccc(I)cc2)c1 | 9%
Cc1ccc([N+](=O)[O-])cc1/C=C1/C=C(c2ccccc2)OC1=O | 57% (active)
COc1ccc(/C=C/C(=O)NC(=S)Nc2ccc(I)cc2)cc1 | 8%
S=C(Nc1cccc2ccccc12)N1CCN(C(c2ccccc2)c2ccccc2)CC1 | 5%
Nc1ccc(-c2ccc(N3C(=O)c4cccc5c(C(=O)c6ccccc6)ccc(c45)C3=O)cc2)cc1 | 51% (active)
Cc1cccc(N2C(=O)NC(=O)/C(=C\c3ccc(Oc4ccc([N+](=O)[O-])cn4)cc3)C2=O)c1 | 13%
O=C(CSc1nc2ccc(N3C(=O)c4ccccc4C3=O)cc2s1)c1ccc(Cl)cc1 | 56% (active)
O=C(NC(=S)Nc1cc([N+](=O)[O-])ccc1Cl)c1ccccc1Br | 18%
CCn1c(=O)sc2cccc(Cl)c21 | 50% (active)
COC(=O)C1=C(C)N(c2ccccc2)C(=O)/C1=C\c1ccc(C(=O)OC)cc1 | 15%
COc1ccc(C(=O)NC(=S)Nc2ccc(-c3nc4ccccc4o3)cc2)cc1Br | 20%
Cc1ccccc1OCC(=O)Nc1ccc(O)c(-c2nc3ccccc3s2)c1 | 14%
CCOc1ccccc1NC(=O)c1c(NC(=O)c2ccco2)sc2c1CCC(C)C2 (stereo not given) | 7%
Cc1sc2nc(SCC(N)=O)[nH]c(=O)c2c1C | 0%
CCCOC(=O)c1ccc(NC(=O)c2ccc([N+](=O)[O-])o2)cc1 | 7%
N#C/C(=C\c1ccc(-c2ccccc2)o1)C(=O)NCc1ccccc1 | 16%
COc1cc(/C=C2\SC(=Nc3ccc(C)c(Cl)c3)NC2=O)ccc1O | 47%
